Results reported in PubChem BioAssay (Tox21).
Unmarked numbers belong to inactive results. A call without a number means that no potency is given here. Active and inactive are the calls of the source. Unless noted, calls come from the whole dose curve; as a rule, active = well fitted curve in the direction sought with a large enough effect in the repeat runs; inconclusive = weak or mixed curves; inactive = no such curve, though single readings can be large; an effect the other way counts as inactive or inconclusive.

How the values were obtained:
[1] = qHTS assay to identify small molecule antagonists of the thyroid receptor (TR) signaling pathway (AID 743065); note: series mostly up to about 70 µM; nearly all actives have a fitted effect of over 55% in size
How it was run: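 GH3.TRE-Luc rat pituitary cells (two TREs driving luciferase) were dosed with compound, then stimulated with 1 nM T3 (final) for 23.5 h at 37 C. ONE-Glo luminescence was the read-out, with CellTiter-Fluor fluorescence as the cytotoxicity counter-screen.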

[2] = system: thyroid hormone receptor (rat, GH3 cells); experiment: qHTS assay to identify small molecule agonists of the thyroid receptor (TR) signaling pathway (AID 743066; calls by dose curve)
[3] = biological target: Estrogen receptor (Homo sapiens) (UniProt P03372); experiment: qHTS assay to identify small molecule antagonists of the estrogen receptor alpha (ER-alpha) signaling pathway (AID 743069; active = well fitted curve in the direction sought with a large enough effect in the signal ratio in the repeat runs, not every such curve was filed as active; inconclusive = weak or mixed curves, or effect the other way; inactive = no such curve, though single readings can be large or run the other way; the % refers to the signal ratio)
How it was run: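 Beta-lactamase FRET fluorescence is read after 2 hr at room temperature with LiveBLAzer B/G substrate. Before that, ER-alpha-bla HEK293 cells sit 4 hr after plating, then receive compound plus 17beta-estradiol and incubate 18 hr at 37C.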

[4] = qHTS assay to identify small molecule antagonists of the estrogen receptor alpha (ER-alpha) signaling pathway - cell viability counter screen (AID 743074; calls by dose curve;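 note: HEK293 cells carrying ER-alpha-UAS-bla reporter stimulated with 17beta-estradiol; nearly all actives have a fitted effect of over 45% in size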)
[5] = biological target: Estrogen receptor (Homo sapiens) (UniProt P03372); experiment: qHTS assay to identify small molecule agonists of the estrogen receptor alpha (ER-alpha) signaling pathway (AID 743075; calls by dose curve;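 note: HEK293 GripTite cells with ER-alpha and UAS-driven beta-lactamase reporter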; note: potency is the fitted concentration of half-maximal effect)
[6] = biological target: Estrogen receptor (Homo sapiens) (UniProt P03372); experiment: qHTS assay to identify small molecule agonists of the estrogen receptor alpha (ER-alpha) signaling pathway using the BG1 cell line (AID 743079); note: nearly all actives have a fitted effect of over 20% in size; note: potency is the fitted concentration of half-maximal effect
[7] = qHTS assay to identify small molecule antagonists of the estrogen receptor alpha (ER-alpha) signaling pathway using the BG1 cell line (AID 743080; calls by dose curve;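 note: BG1 cells stimulated with 17beta-estradiol alongside compound; series mostly up to about 70 µM; nearly all actives have a fitted effect of over 25% in size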)
How it was run: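 Seeding, 24 h rest, compound transfer from DMSO, 17beta-estradiol addition, 21.5 h incubation, CellTiter-Fluor (30 min, 37 C), then ONE-Glo (30 min, room temperature): this sequence was run on BG1-Luc-4E2 reporter cells.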

[8] = qHTS assay to identify small molecule antagonists of the estrogen receptor alpha (ER-alpha) signaling pathway using the BG1 cell line - cell viability counter screen (AID 743081);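 note: compound given together with 17beta-estradiol as the ER stimulus; series mostly up to about 70 µM; nearly all actives have a fitted effect of over 45% in size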
[9] = biological target: Aromatase (Homo sapiens) (UniProt P11511); experiment: qHTS assay to identify aromatase inhibitors (AID 743083); note: series mostly up to about 70 µM; nearly all actives have a fitted effect of over 55% in size
[10] = qHTS assay to identify aromatase inhibitors - cell viability counter screen (AID 743084);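 note: cells stimulated with testosterone during compound exposure; nearly all actives have a fitted effect of over 55% in size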

Sequence of Estrogen receptor (Homo sapiens) (P03372 whole entry, looked up): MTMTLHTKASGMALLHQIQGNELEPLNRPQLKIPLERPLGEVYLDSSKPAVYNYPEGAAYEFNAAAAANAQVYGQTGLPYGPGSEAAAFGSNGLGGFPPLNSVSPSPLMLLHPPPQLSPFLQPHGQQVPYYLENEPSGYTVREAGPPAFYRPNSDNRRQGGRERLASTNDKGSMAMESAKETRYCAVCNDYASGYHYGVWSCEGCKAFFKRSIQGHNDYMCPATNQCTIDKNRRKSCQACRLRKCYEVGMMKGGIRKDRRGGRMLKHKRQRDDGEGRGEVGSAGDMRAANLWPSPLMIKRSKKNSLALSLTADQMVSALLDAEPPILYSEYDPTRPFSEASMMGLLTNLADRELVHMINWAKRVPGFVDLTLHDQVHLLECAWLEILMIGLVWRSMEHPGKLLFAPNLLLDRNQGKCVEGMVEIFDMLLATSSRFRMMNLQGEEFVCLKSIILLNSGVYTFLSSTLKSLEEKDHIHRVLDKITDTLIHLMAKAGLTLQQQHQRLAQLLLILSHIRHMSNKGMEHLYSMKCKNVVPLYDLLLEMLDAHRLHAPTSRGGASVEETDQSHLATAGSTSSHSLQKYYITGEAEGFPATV
Sequence of Aromatase (Homo sapiens) (P11511 whole entry, looked up): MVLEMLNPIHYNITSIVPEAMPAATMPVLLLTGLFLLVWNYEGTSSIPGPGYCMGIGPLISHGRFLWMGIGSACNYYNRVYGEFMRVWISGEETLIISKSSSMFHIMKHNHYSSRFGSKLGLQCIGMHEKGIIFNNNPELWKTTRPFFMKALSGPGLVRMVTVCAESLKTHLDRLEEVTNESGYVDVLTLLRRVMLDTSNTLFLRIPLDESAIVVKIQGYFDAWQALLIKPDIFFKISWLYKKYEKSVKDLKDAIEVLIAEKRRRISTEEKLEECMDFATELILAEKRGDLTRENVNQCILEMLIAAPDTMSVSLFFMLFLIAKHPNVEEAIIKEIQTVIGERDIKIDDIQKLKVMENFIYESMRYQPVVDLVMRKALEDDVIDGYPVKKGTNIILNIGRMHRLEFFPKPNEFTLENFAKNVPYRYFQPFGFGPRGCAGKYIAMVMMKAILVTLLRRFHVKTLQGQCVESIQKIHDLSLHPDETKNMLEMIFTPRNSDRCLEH

Row | SMILES | Potency [1] | outcome [2] | Potency [3] | Potency [4] | Potency [5] | Potency [6] | Potency [7] | outcome [8] | outcome [9] | Potency [10]
1 | O=C(CO)[C@@H](O)[C@H](O)[C@H](O)CO | inactive | inactive | inactive | inactive | inactive | inactive | inactive | inactive | inactive | inactive
2 | CCC(C)(CCCC(C)C)OC(C)=O (stereo unspecified) | inactive | inactive | inactive | inactive | inactive | inactive | inactive | inactive | inactive | inactive
3 | CCC1C(=O)OCC1Cc1cncn1C (stereo unspecified) | inactive | inactive | inactive | inactive | inactive | inactive | inactive | inactive | inactive | inactive
4 | CC(C)(N)C#N | inactive | inactive | inactive | inactive | inactive | inactive | inactive | inactive | inactive | inactive
5 | CCNS(=O)(=O)c1ccc(C)cc1 | inactive | inactive | inactive | inactive | inactive | inactive | inactive | inactive | inactive | inactive
6 | [K+] | inactive | inactive | inactive | inactive | inactive | inactive | inactive | inactive | inactive | inactive
7 | CC(N)C12CC3CC(CC(C3)C1)C2 (stereo unspecified) | inactive | inactive | inactive | inactive | inactive | inactive | inactive | inactive | inactive | inactive
8 | O=S(=O)(O)c1cccc(S(=O)(=O)O)c1 | inactive | inactive | inactive | inactive | inactive | inactive | inactive | inactive | inactive | inactive
9 | CCCCc1ccc2c(n1)[C@@H](c1ccc(OC)cc1C[C@H](C)C(=O)O)[C@H](C(=O)O)[C@H]2c1ccc2c(c1)OCO2 | inactive | inactive | inactive | inactive | inactive | inactive | inactive | inactive | inactive | inactive
10 | CC(C)(CCC(=O)O)C(=O)O | inactive | inactive | inactive | inactive | inactive | inactive | inactive | inactive | inactive | inactive
11 | CCCCN(CCC(=O)OCC)C(C)=O | inactive | inactive | inactive | inactive | inactive | inactive | inactive | inactive | inactive | inactive
12 | O=S(=O)(O)c1cc(O)c(O)c(S(=O)(=O)O)c1 | inactive | inactive | inactive | inactive | inactive | inactive | inactive | inactive | inactive | inactive
13 | O=[N+]([O-])c1ccc(/C=N\O)o1 | inactive | inactive | inactive | inactive | inactive | inactive | inactive | inactive | inactive | inactive
14 | CCOC(=O)COc1cc(-n2ncc(C(F)(F)F)c(C)c2=O)c(F)cc1Cl | inactive | inactive | inactive | inactive | inactive | inactive | – | inactive | inactive | inactive
15 | CC(=O)Oc1cccc(C)c1 | inactive | inactive | inactive | inactive | inactive | inactive | – | inactive | inactive | inactive
16 | OCCCCCO | inactive | inactive | inactive | inactive | inactive | 40.3 µM (active) | – | inactive | inactive | inactive
17 | CC(C)(C)OC(=O)c1cccc(N)c1 | inactive | inactive | inactive | inactive | 56.4 µM [inconclusive] (active) | 31.4 µM (active) | – | inactive | inactive | inactive
18 | C=CCOCC(O)CO (stereo unspecified) | inactive | inactive | inactive | inactive | inactive | inactive | – | inactive | inactive | inactive
19 | CCN1C=CN(C)C1C (stereo unspecified) | inactive | inactive | inactive | inactive | inactive | inactive | – | inactive | inactive | inactive
20 | CCCC(C)C(=O)OCC (stereo unspecified) | inactive | inactive | inactive | inactive | inactive | inactive | – | inactive | inactive | inactive
21 | Cc1cccc(C)c1NC(=O)CC12CCCN1CCC2 | inactive | inactive | inactive | inactive | inactive | inactive | – | inactive | inactive | inactive
22 | CC[C@H]1OC(=O)[C@H](C)[C@@H](O[C@H]2C[C@@](C)(OC)[C@@H](O)[C@H](C)O2)[C@H](C)[C@@H](O[C@@H]2O[C@H](C)C[C@H](N(C)C)[C@H]2O)[C@](C)(OC)C[C@@H](C)C(=O)[C@H](C)[C@@H](O)[C@]1(C)O | inactive | inactive | inactive | inactive | inactive | inactive | inactive | – | inactive | inactive
